High-throughput results from PubChem.
Rows were chosen to be rich in hits. Some 3.5% of all compounds tested hit in one or more screens of this group.
MITF inh – inhibitors of human MITF | O75030 | AlphaScreen MITF homodimerization, bead proximity signal | inhibition, % at 2.6 µM | actives 0.91% (n = 650,000); in the data active = inhibition above about 50%;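 note: 0% = vehicle wells with protein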
TEAD-YAP inh – TEAD-YAP interaction inhibition | HEK-TIYL cells, TEAD-Gal4/YAP UAS-luciferase luminescence | inhibition, % at 9.12 µM | actives 1.4% (n = 640,000) | AID 1259422; in the data active = inhibition above about 32%;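 note: 0% = median of test compound wells and 100% = reference inhibitor wells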
GPR151 activ – activates the human receptor GPR151. Q8TDV0. PathHunter beta-arrestin GPR151 cells, luminescence. activation, % at 11.2 µM. actives 1% (n = 650,000). AID 1508602; in the data active = activation above about 4.9%;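 note: 0% = median of compound wells and 100% = cells with positive control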
Target sequence (Q8TDV0 whole entry, looked up): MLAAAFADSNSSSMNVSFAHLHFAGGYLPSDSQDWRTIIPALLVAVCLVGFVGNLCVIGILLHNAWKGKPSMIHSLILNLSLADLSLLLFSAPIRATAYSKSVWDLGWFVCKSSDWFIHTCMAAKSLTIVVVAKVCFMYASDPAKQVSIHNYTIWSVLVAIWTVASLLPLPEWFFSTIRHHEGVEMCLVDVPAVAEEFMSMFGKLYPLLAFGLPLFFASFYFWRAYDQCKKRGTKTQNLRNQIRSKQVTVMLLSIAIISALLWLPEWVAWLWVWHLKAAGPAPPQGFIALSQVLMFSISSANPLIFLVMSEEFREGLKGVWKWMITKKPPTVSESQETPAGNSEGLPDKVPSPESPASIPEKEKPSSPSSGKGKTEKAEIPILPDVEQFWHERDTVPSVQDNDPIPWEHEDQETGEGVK
FBW7 act – human FBW7 E3 ligase activation, primary screen | Q969H0 | AlphaScreen FBW7–phospho-cyclin E peptide binding, activator screen | normalized activity (activation), % at 26.1 µM | actives 0.13% (n = 650,000) | AID 1259310; in the data active = normalized activity above about 1.9%;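 note: purified mutant Fbw7 with reduced substrate affinity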
The depositor's hits bear a star.

`Cn1nccc1Nc1nc(NCCc2ccc(O)cc2)c2ncn(-c3ccsc3)c2n1` gave MITF inh 6.3, TEAD-YAP inh 59.8*, GPR151 activ -1.8 and FBW7 act 0.2.
`CCOc1cccc(/C=N/NC(=O)c2cccs2)c1O` gave MITF inh 39.2, TEAD-YAP inh 50.1*, GPR151 activ -2.3 and FBW7 act -0.2.
COc1cc(C(=O)NC2CCCCCCC2)cc(OC)c1OC was read as MITF inh 13.7, TEAD-YAP inh -1.9, GPR151 activ 1.4 and FBW7 act 0.2.
Screening CCOc1ccccc1-n1c(C)cc(/C=C2\C(=N)N3C(C)=CSC3=NC2=O)c1C returned MITF inh -1.8, TEAD-YAP inh 6.5, GPR151 activ 0.8 and FBW7 act 0.7.
For CCOC(=O)c1nc(-c2ccccc2)oc1C(F)(F)F the results were MITF inh 10.3, TEAD-YAP inh 1.7, GPR151 activ 0.3 and FBW7 act 0.2.
CC(C)n1nccc1-c1nnc(NC(=O)C(C)(C)Oc2ccc(Cl)cc2)o1 was read as MITF inh 31.1, TEAD-YAP inh 37.5*, GPR151 activ -0.1 and FBW7 act -0.8.
Screening Cc1ccc(/C=N/NC(=O)C2COc3ccccc3O2)c(O)c1 (centres undefined) returned MITF inh -18.8, TEAD-YAP inh 53.2*, GPR151 activ -0.9 and FBW7 act -0.1.
`COc1ccccc1CN1CCN2C(=O)[C@H](Cc3c[nH]c4ccccc34)NC(=O)[C@H]2C1` gave MITF inh -11.5, TEAD-YAP inh 2.4, GPR151 activ -0.1 and FBW7 act 0.2.
C(=C\c1nc2ccccc2[nH]1)/c1ccccc1 was read as MITF inh -7.0, TEAD-YAP inh 79.8*, GPR151 activ -9.6 and FBW7 act 0.0.
`Cc1c(Cc2ccccc2)c(N2CCC(C)CC2)n2c(nc3ccccc32)c1C#N` gave MITF inh 12.5, TEAD-YAP inh 5.0, GPR151 activ 0.4 and FBW7 act -0.1.
Screening COC(=O)c1c(NC(=O)C2COc3ccccc3O2)sc(C)c1C (centres undefined) returned MITF inh -0.1, TEAD-YAP inh 2.0, GPR151 activ 0.7 and FBW7 act 0.0.
For O=C(/C=C/Nc1ccccc1I)c1ccccc1 the results were MITF inh -1.4, TEAD-YAP inh 91.2*, GPR151 activ -4.8 and FBW7 act -0.2.
For CCCNC(=O)c1ccccc1NC(=O)c1ccc(OC)cc1 the results were MITF inh -14.7, TEAD-YAP inh 3.5, GPR151 activ 2.9 and FBW7 act 0.1.
Screening Cc1[nH]n(-c2ccccc2)c(=O)c1C=Nc1ccc(N(C)C)cc1 returned MITF inh 62.8*, TEAD-YAP inh 20.5, GPR151 activ 0.3 and FBW7 act -0.4.
For CCOC(=O)C1CCN(c2c(Nc3ccc(C)c(F)c3)c(=O)c2=O)CC1 the results were MITF inh -0.6, TEAD-YAP inh -9.8, GPR151 activ -0.2 and FBW7 act -0.2.
For O=C1CCC(CCC(=O)N2CCC(OCc3ccccc3)CC2)(Cc2ccccc2)N1 (centres undefined) the results were MITF inh -15.0, TEAD-YAP inh -44.2, GPR151 activ -0.5 and FBW7 act 0.2.
Screening COc1ccc(C2OC(=O)C(C)(C)C(=O)C2C(C)C)cc1 (centres undefined) returned MITF inh -10.3, TEAD-YAP inh -3.3, GPR151 activ -0.5 and FBW7 act -0.2.
`COc1ccc(NC(=S)Nc2cccc([N+](=O)[O-])c2)cc1` gave MITF inh 16.4, TEAD-YAP inh -0.7, GPR151 activ -0.5 and FBW7 act 0.1.
`O=C1CCC/C(=N\NC(=O)c2cc(-c3ccncc3)nc3ccccc23)C1` gave MITF inh -4.6, TEAD-YAP inh 26.3, GPR151 activ 2.1 and FBW7 act 0.1.
O=C(N/N=C/c1ccccc1)C1COc2ccccc2O1 (centres undefined) was read as MITF inh -0.3, TEAD-YAP inh 37.3*, GPR151 activ 2.7 and FBW7 act -0.1.
`Fc1ccccc1CSc1nnnn1-c1ccccc1F` gave MITF inh 20.5, TEAD-YAP inh -12.5, GPR151 activ -0.9 and FBW7 act 2.3*.
`O=C(Nc1ccc2c3c(cccc13)CC2)c1cc(I)ccc1Cl` gave MITF inh -12.6, TEAD-YAP inh 16.9, GPR151 activ -0.9 and FBW7 act 0.1.
COc1ccc(-c2noc(N(C)CC(=O)N3CCC(C)CC3)n2)cc1 was read as MITF inh -11.1, TEAD-YAP inh -14.1, GPR151 activ 0.4 and FBW7 act -0.1.
CN(C)/C=C/C=C/C=C1\CCC/C(=C\C=C\N(C)C)C1=O was read as MITF inh 77.8*, TEAD-YAP inh 7.6, GPR151 activ -0.8 and FBW7 act -0.1.
Screening CCN(CC)c1ccc(-c2nc3cc(NC(=O)c4ccc(OC)c(OC)c4)ccc3o2)cc1 returned MITF inh 21.4, TEAD-YAP inh -21.9, GPR151 activ -1.1 and FBW7 act 2.4*.
For CC(C)c1cc(C(=O)NCc2ccco2)nn1-c1nc2ccccc2s1 the results were MITF inh -1.7, TEAD-YAP inh 78.2*, GPR151 activ 0.6 and FBW7 act -0.1.
`COc1cc(C(=O)N/N=C(\C)c2cccs2)cc(OC)c1OC` gave MITF inh -0.3, TEAD-YAP inh 54.1*, GPR151 activ 0.5 and FBW7 act -0.1.
Screening COc1ccc2c(c1)CC/C(=C\c1cccn1C)C2=O returned MITF inh 15.4, TEAD-YAP inh 45.8*, GPR151 activ -7.1 and FBW7 act 0.4.
For COc1ccc(N2C(=O)NC(=O)/C(=C\c3cc(OC)c(O)c(OC)c3)C2=O)cc1 the results were MITF inh 2.5, TEAD-YAP inh 7.2, GPR151 activ -0.4 and FBW7 act 2.1*.
For COc1ccc(C(NC(C)=O)c2cc([N+](=O)[O-])c3cccnc3c2O)cc1 (centres undefined) the results were MITF inh 47.9, TEAD-YAP inh -7.7, GPR151 activ 0.5 and FBW7 act -0.6.
For CCC(C(=O)O)N1C(=O)/C(=C/c2cccs2)SC1=S (centres undefined) the results were MITF inh 1.0, TEAD-YAP inh 4.4, GPR151 activ -1.2 and FBW7 act -0.2.
Screening CCCS(=O)(=O)NC1CC(=O)N(c2ccc(C)cc2)C1 (centres undefined) returned MITF inh 1.9, TEAD-YAP inh 1.1, GPR151 activ 2.9 and FBW7 act 0.2.
For Clc1cccc(CN2CCN(CC3CC=CCC3)CC2)c1 (centres undefined) the results were MITF inh 31.9, TEAD-YAP inh -7.2, GPR151 activ 0.7 and FBW7 act -0.1.
Screening CCN(Cc1ccccc1)S(=O)(=O)c1cc(C(=O)Nc2ccc(Br)cc2)ccc1F returned MITF inh -0.6, TEAD-YAP inh 50.3*, GPR151 activ 1.3 and FBW7 act -0.1.
For CC(=O)N1CCN(Cc2cc(C)ccc2C)CC1 the results were MITF inh 0.9, TEAD-YAP inh 8.0, GPR151 activ 1.2 and FBW7 act 0.1.
Screening Cc1ccc(C2=NC(C)(C)N=C2SCC(=O)Nc2ccc3c(c2)OCCO3)cc1 returned MITF inh -10.3, TEAD-YAP inh 15.0, GPR151 activ -0.1 and FBW7 act 3.7*.
CCN(CC)CCN1C(=O)c2cccc3c(Cl)ccc(c23)C1=O was read as MITF inh 2.7, TEAD-YAP inh 70.5*, GPR151 activ 0.5 and FBW7 act -0.1.
`COc1ccc(C(=O)/C=C/c2ccc(-c3ccc(Br)cc3)o2)cc1` gave MITF inh 3.6, TEAD-YAP inh 12.6, GPR151 activ -1.2 and FBW7 act 0.3.
